Measurements: PubChem BioAssay (NCATS)
Records with an inconclusive call do not appear. The source made the active and inactive calls. Calls follow the shape of the dose curve; as a rule, active = well fitted cell-killing curve with a large enough effect; inconclusive = small, poorly fitted or top-dose-only effect, or effect the other way; inactive = no such curve, though single readings can be large or run the other way.

assay: Quantitative High-Throughput drug screen in 47 multiple myeloma cell lines against the NCATS MIPE library collection: OCIMY1_PLB cell viability assay (AID 1918979); conditions: OCI-MY1 myeloma viability, CellTiter-Glo ATP, 48 h; series mostly up to 45.8 µM; viability: at the top concentration; also: nearly all actives have a fitted effect of over 35% in size
Excerpt: PI: Beverly A. Mock Ph.D.
Laboratory of Cancer Biology and Genetics,
Center for Cancer Research, National Cancer Institute,
National Institute of Health, Bethesda, Maryland
Drug resistance and disease progression are common in multiple myeloma (MM) patients, underscoring the need for new therapeutic combinations. […] We hypothesized that effective combinations would reduce MYC expression and enhance p16 activity. […] These preclinical data identify potentially useful drug combinations for evaluation in drug-resistant MM and reveal potential mechanisms of combined drug sensitivity.
Described herein is the primary MIPE qHTS used to cherrypick compounds. Validated compounds were then further tested for potential synergistic activiy.
[1] Peat TJ, Gaikwad SM, Dubois W, Gyabaah-Kessie N, Zhang S, Gorjifard S, Phyo Z, Andres M, Hughitt VK, Simpson RM, Miller MA, Girvin AT, Taylor A, Williams D, D'Antonio N, Zhang Y, Rajagopalan A, Flietner E, Wilson K, Zhang X, Shinn P, Klumpp-Thomas C, McKnight C, Itkin Z, Chen L, Kazandijian D, Zhang J, Michalowski AM, Simmons JK, Keats J, Thomas CJ, Mock BA. Drug combinations identified by high-throughput screening promote cell cycle transition and upregulate Smad pathways in myeloma. Cancer Lett. 2023 Aug 1;568:216284. doi: 10.1016/j.canlet.2023.216284. Epub 2023 Jun 24. PMID: 37356470; PMCID: PMC10408729.
SEQUENCE No. (e.g., 1, 2, 3, etc.); […] (e.g., Cells, Incubation, Reagent, etc.); VALUE and DESCRIPTION.
1; Cells; 5 uL; white, solid bottom 1536-well Greiner assay plate.
2; Compounds; 23 nL; Kalypsis pin tool (Wako USA) equipped with a 1536-well pin head to transfer to the assay plates.
3; Incubation; 48 hours; 37C incubation.
4; Reagent;5uL; CellTiter Glo (Promega).
5; Detector; 425V; Luminescence; Viewlux PerkinElmer.
NOTES (numbers refer to Sequence numbers above)
1. The cell-based screening methods employed in this study were like those previously published. Briefly, the corresponding myeloma cell lines were screened in 1,536-well plates with 500 cells, 5-uL per well for inhibition of cell viability (assessed by measuring ATP levels with CellTiterGlo).
2. NCATS MIPE 4.0 library of approved and investigational drugs were added using the Kalypsis pin tool. Wells treated with DMSO only for 100% viability and media only for 0% viability were used as controls.
3. The assay plates were covered and incubated for 48 hours in a 37C, 5% CO2 incubator with controlled humidity.
4. After 48 hours, CellTilter-GloTM luminescent substrate mix (Promega) reagent was added to the assay plate and plates we incubated for 5 min at room temperature.
5. Signal was measured as median relative luminescence units on a ViewLux (PerkinElmer) multiplate reader.
[1] Heske CM, Davis MI, Baumgart JT, Wilson K, Gormally MV, Chen L, Zhang X, Ceribelli M, Duveau DY, Guha R, Ferrer M, Arnaldez FI, Ji J, Tran HL, Zhang Y, Mendoza A, Helman LJ, Thomas CJ. Matrix Screen Identifies Synergistic Combination of PARP Inhibitors and Nicotinamide Phosphoribosyltransferase (NAMPT) Inhibitors in Ewing Sarcoma. Clin Cancer Res. 2017 Dec 1;23(23):7301-7311. doi: 10.1158/1078-0432.CCR-17-1121. Epub 2017 Sep 12. PMID: 28899971; PMCID: PMC6636827.

Row | SMILES | viability
1 | CC(NC(C)(C)C)C(=O)c1cccc(Cl)c1 (stereo unspecified) | 94.4% (inactive)
2 | CC(C)C[C@H](CN)CC(=O)O | 108% (inactive)
3 | C[C@]12CCC(=O)C=C1CC[C@@H]1[C@H]3CC[C@](C)(O)[C@@]3(C)CC[C@@H]12 | 119% [at 92.2 µM] (inactive)
4 | O=P1(N(CCCl)CCCl)NCCCO1 (stereo unspecified) | 109% (inactive)
5 | CCC1(c2ccc(N)cc2)CCC(=O)NC1=O (stereo unspecified) | 109% (inactive)
6 | C[C@]12CC[C@H]3[C@@H](CC[C@@]45O[C@H]4C(O)=C(C#N)C[C@]35C)[C@H]1CC[C@H]2O | 108% (inactive)
7 | C[C@]12CC[C@@H]3c4ccc(OC(=O)N(CCCl)CCCl)cc4CC[C@H]3[C@@H]1CC[C@@H]2OP(=O)(O)O | 133% (inactive)
8 | CN1C(=O)COc2c(C(=O)NC3CN4CCC3CC4)cc(Cl)cc21 (stereo unspecified) | 145% (inactive)
9 | CC(C)c1cccc(C(C)C)c1O | 112% (inactive)
10 | COc1cc(OC)c(OC)cc1C=O | 109% (inactive)
11 | O=C(O)CCCc1ccc(N(CCCl)CCCl)cc1 | 108% (inactive)
